Results reported in ChEMBL document CHEMBL1961873, “Compounds: GSK PKIS; Assays: Nanosyn kinase panel” (2012).
Several values for one entry are separate records, joined by “and”; a condition that tells them apart may be missing. Equal entries are not always repeated.

Molecular target: SRSF protein kinase 1 (Homo sapiens) (UniProt Q96SB4)
Settings: at 0.1 µM

SRSF protein kinase 1 (Homo sapiens), sequence (Q96SB4 whole entry): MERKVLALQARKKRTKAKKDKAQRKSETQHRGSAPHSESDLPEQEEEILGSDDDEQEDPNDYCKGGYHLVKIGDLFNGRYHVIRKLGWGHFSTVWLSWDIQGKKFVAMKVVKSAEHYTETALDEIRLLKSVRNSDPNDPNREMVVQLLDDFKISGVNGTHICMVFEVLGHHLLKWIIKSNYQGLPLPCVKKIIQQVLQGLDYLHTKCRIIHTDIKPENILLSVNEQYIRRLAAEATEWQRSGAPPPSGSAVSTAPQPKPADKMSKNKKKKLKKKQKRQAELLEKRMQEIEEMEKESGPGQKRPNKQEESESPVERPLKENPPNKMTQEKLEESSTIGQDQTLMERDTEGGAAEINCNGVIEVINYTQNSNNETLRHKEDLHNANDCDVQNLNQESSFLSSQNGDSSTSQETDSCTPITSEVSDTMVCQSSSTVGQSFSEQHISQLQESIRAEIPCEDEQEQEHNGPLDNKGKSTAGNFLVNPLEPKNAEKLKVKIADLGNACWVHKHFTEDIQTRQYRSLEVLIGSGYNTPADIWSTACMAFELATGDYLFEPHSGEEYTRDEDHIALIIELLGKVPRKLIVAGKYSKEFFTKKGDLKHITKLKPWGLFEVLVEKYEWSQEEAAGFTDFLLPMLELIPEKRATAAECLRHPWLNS

Row | Compound | inhibition
1 | O=C(O[C@H]1CN[C@H](C#Cc2cc3ncnc(Nc4ccc5c(cnn5Cc5ccccc5)c4)c3s2)C1)N1CCOCC1 | -2.05%
2 | Cn1c(-c2nonc2N)nc2cnccc21 | -3.06%
3 | Nc1ncnc2occ(-c3ccc(NC(=O)Nc4cc(C(F)(F)F)ccc4F)cc3)c12 | 1.86% and 3.34%
4 | O=C(Nc1n[nH]c2nnc(-c3cccnc3)cc12)C1CC1 | -1.16%
5 | COc1ccc2ncn(-c3cc(O[C@H](C)c4ccccc4C(F)(F)F)c(C(N)=O)s3)c2c1 | -0.66%
6 | CCOc1ccc2c(-c3ccnc(Nc4cc(OC)cc(C(F)(F)F)c4)n3)cnn2n1 | -1.1%
7 | c1ccc(-c2n[nH]cc2-c2ccnc(-c3ccc(OCCn4ccnc4)cc3)c2)nc1 | 0.42%
8 | CCN1CCC(C(=O)Nc2n[nH]c3nnc(-c4cccc(F)c4F)cc23)CC1 | -1.43%
9 | Nc1nonc1-c1nc2cnccc2n1C1CC1 | -1.33% and -0.52%
10 | O=C1Nc2ccccc2/C1=C1\CCc2cc(O)ccc21 | -1.97%
11 | NC(=O)c1ccc2c(-c3ccnc(NCCCO)n3)c(-c3ccc(F)cc3)nn2c1 | -2.08%
12 | NS(=O)(=O)c1ccc(N/N=C2\C(=O)Nc3cccc(CCc4ccncc4)c32)cc1 | -0.62%
13 | FC(F)(F)CNc1nccc(-c2cnn3ncccc23)n1 | -3.11%
14 | COc1ccc(-c2nn3ncccc3c2-c2ccnc(Nc3ccc(F)c(F)c3)n2)cc1 | -0.49%
15 | c1cnn2ncc(-c3ccnc(NCCCN4CCOCC4)n3)c2c1 | -1.76%
16 | COc1cc(Nc2ncc(-c3ccccc3)o2)cc(OC)c1 | -2.65%

Row | Compound | inhibition
17 | CCS(=O)(=O)c1ccc(OC)c(Nc2ncc(-c3cccc(C(C)=O)c3)o2)c1 | -0.6%
18 | COC(=O)Nc1nc2ccc(Oc3ccc(NC(=O)Nc4cc(C(F)(F)F)ccc4F)cc3)cc2s1 | -1.59%
19 | COc1ccc(Nc2ncc(-c3ccccc3)o2)cc1OC | -1.72%
20 | NS(=O)(=O)c1cccc(N/C=C2\C(=O)Nc3ccccc32)c1 | -2.16%
21 | COc1cc(N2CCN(C(C)C)CC2)ccc1Nc1nc(Nc2cccc3ncccc23)c2cc[nH]c2n1 | -1.39%
22 | COc1cc(N2CCN(C(C)C)CC2)ccc1Nc1nc(Nc2cccc(F)c2C(=O)O)c2cc[nH]c2n1 | -1.29%
23 | CN1CCC(C(=O)Nc2n[nH]c3nc(-c4ccc(O)cc4)c(Br)cc23)CC1 | -0.9% and -1.12%
24 | O=C(O[C@H]1CN[C@H](C#Cc2cc3ncnc(Nc4ccc(OCc5cccc(F)c5)c(Cl)c4)c3s2)C1)N1CCOCC1 | -2%
25 | CN(C)CCNC(=O)Nc1ccc(N(C)c2ccnc(Nc3ccc(CS(C)(=O)=O)cc3)n2)cc1 | -1.44%
26 | NS(=O)(=O)c1ccc(N/N=C2\C(=O)Nc3ccc(C(=O)NCc4ccncc4)cc32)cc1 | -1.11%
27 | Fc1ccc(Nc2nccc(-c3c(-c4ccc(C(F)(F)F)cc4)nn4ncccc34)n2)cc1F | -0.59%
28 | CC1(C)CC(n2cnc(-c3ccc(F)cc3)c2-c2ccnc(N)n2)CC(C)(C)N1 | 0.72%
29 | Cc1c2ccc(N(C)c3ccnc(Nc4cccc(S(N)(=O)=O)c4)n3)cc2nn1C | -1.71%
30 | CN1CCC(n2cnc(-c3ccc(F)cc3)c2-c2ccnc(NCCO)n2)CC1 | -1.01%
31 | CS(=O)(=O)CCNCc1ccc(-c2ccc3ncnc(Nc4ccc(OCc5ccccc5)cc4)c3c2)o1 | -2.16%

Molecular target: SRSF protein kinase 1 (Homo sapiens) (UniProt Q96SB4)
Settings: at 1 µM

Row | Compound | inhibition
32 | O=C(O[C@H]1CN[C@H](C#Cc2cc3ncnc(Nc4ccc5c(cnn5Cc5ccccc5)c4)c3s2)C1)N1CCOCC1 | -3.6%
33 | Cn1c(-c2nonc2N)nc2cnccc21 | -4.33%
34 | Nc1ncnc2occ(-c3ccc(NC(=O)Nc4cc(C(F)(F)F)ccc4F)cc3)c12 | 28.9% and 22%
35 | O=C(Nc1n[nH]c2nnc(-c3cccnc3)cc12)C1CC1 | -0.28%
36 | COc1ccc2ncn(-c3cc(O[C@H](C)c4ccccc4C(F)(F)F)c(C(N)=O)s3)c2c1 | -1.2%
37 | CCOc1ccc2c(-c3ccnc(Nc4cc(OC)cc(C(F)(F)F)c4)n3)cnn2n1 | -0.9%
38 | c1ccc(-c2n[nH]cc2-c2ccnc(-c3ccc(OCCn4ccnc4)cc3)c2)nc1 | -0.94%
39 | CCN1CCC(C(=O)Nc2n[nH]c3nnc(-c4cccc(F)c4F)cc23)CC1 | 0.92%
40 | Nc1nonc1-c1nc2cnccc2n1C1CC1 | -1.72% and -0.89%
41 | O=C1Nc2ccccc2/C1=C1\CCc2cc(O)ccc21 | -3.93%
42 | NC(=O)c1ccc2c(-c3ccnc(NCCCO)n3)c(-c3ccc(F)cc3)nn2c1 | -2.11%
43 | NS(=O)(=O)c1ccc(N/N=C2\C(=O)Nc3cccc(CCc4ccncc4)c32)cc1 | -1%
44 | FC(F)(F)CNc1nccc(-c2cnn3ncccc23)n1 | -3.13%
45 | COc1ccc(-c2nn3ncccc3c2-c2ccnc(Nc3ccc(F)c(F)c3)n2)cc1 | 4.3%
46 | c1cnn2ncc(-c3ccnc(NCCCN4CCOCC4)n3)c2c1 | -3.38%
47 | COc1cc(Nc2ncc(-c3ccccc3)o2)cc(OC)c1 | -2%

Row | Compound | inhibition
48 | CCS(=O)(=O)c1ccc(OC)c(Nc2ncc(-c3cccc(C(C)=O)c3)o2)c1 | 4.89%
49 | COC(=O)Nc1nc2ccc(Oc3ccc(NC(=O)Nc4cc(C(F)(F)F)ccc4F)cc3)cc2s1 | -2.01%
50 | COc1ccc(Nc2ncc(-c3ccccc3)o2)cc1OC | -3.33%
51 | NS(=O)(=O)c1cccc(N/C=C2\C(=O)Nc3ccccc32)c1 | -4.31%
52 | COc1cc(N2CCN(C(C)C)CC2)ccc1Nc1nc(Nc2cccc3ncccc23)c2cc[nH]c2n1 | -1.2%
53 | COc1cc(N2CCN(C(C)C)CC2)ccc1Nc1nc(Nc2cccc(F)c2C(=O)O)c2cc[nH]c2n1 | 5.69%
54 | CN1CCC(C(=O)Nc2n[nH]c3nc(-c4ccc(O)cc4)c(Br)cc23)CC1 | 0.97% and -0.81%
55 | O=C(O[C@H]1CN[C@H](C#Cc2cc3ncnc(Nc4ccc(OCc5cccc(F)c5)c(Cl)c4)c3s2)C1)N1CCOCC1 | 0.44%
56 | CN(C)CCNC(=O)Nc1ccc(N(C)c2ccnc(Nc3ccc(CS(C)(=O)=O)cc3)n2)cc1 | -2.68%
57 | NS(=O)(=O)c1ccc(N/N=C2\C(=O)Nc3ccc(C(=O)NCc4ccncc4)cc32)cc1 | 2.06%
58 | Fc1ccc(Nc2nccc(-c3c(-c4ccc(C(F)(F)F)cc4)nn4ncccc34)n2)cc1F | -3.45%
59 | CC1(C)CC(n2cnc(-c3ccc(F)cc3)c2-c2ccnc(N)n2)CC(C)(C)N1 | -1.12%
60 | Cc1c2ccc(N(C)c3ccnc(Nc4cccc(S(N)(=O)=O)c4)n3)cc2nn1C | -3.4%
61 | CN1CCC(n2cnc(-c3ccc(F)cc3)c2-c2ccnc(NCCO)n2)CC1 | 3.27%
62 | CS(=O)(=O)CCNCc1ccc(-c2ccc3ncnc(Nc4ccc(OCc5ccccc5)cc4)c3c2)o1 | -2.56%
